# Laboratory results as given in PubChem BioAssay (EPA / NIEHS).
# The source made the active and inactive calls. Rule for the calls: active = hit-call score of the fitted dose curve at least 0.9, where 1 is the maximum; inactive = score below 0.9.
# Assay: CCTE_Padilla_ZF_Score.Swim_bladder: CCTE's 144 Hour Post-fertilization zebrafish Assay Score for Swim Bladder Malformation, Padilla Lab (AID 2284408)
# Procedure: CCTE_Padilla_ZF_Phenotype_Score is a whole embryo, multiplexed assay using zebrafish ova exposed for 144 hours post fertilization on a 96-well plate.CCTE_Padilla_ZF_Score.Swim_bladder is one of one assay component(s) measured or calculated from the CCTE_Padilla_ZF_Phenotype_Score assay. It is designed to make measurements of zebrafish development as detected with brightfield microscopy of developing zebrafish embryos.Data from the assay component CCTE_Padilla_ZF_Score.Swim_bladder was analyzed into 1 assay endpoints. This assay endpoint, CCTE_Padilla_ZF_Score.Swim_bladder, was analyzed in the positive analysis fitting direction relative to DMSO as the negative control and baseline of activity. Using a type of viability reporter, gain-of-signal activity can be used to understand changes in developmentals as they relate to the whole embryo. To generalize the intended target to other relatable targets, this assay endpoint is annotated to the zebrafish development intended target family, where the subfamily is swim bladder morphogenesis.
# Zebrafish husbandry: Wild type adult zebrafish (Danio rerio; undefined outbred stock obtained from Aquatic Research Organisms, Hampton, NH, 03842) were housed in an AAALAC-approved animal facility at 28C with a 14:10 h light: dark cycle (lights on at 08:30 h). Adult fish (2-3 females per male; density = 15-20 adults per tank) were kept in one of several 9-liter (L) flow-through colony tanks (Aquaneering Inc., San Diego, CA). All adults in a colony tank were placed in a 2 L (static) breeding tank (Aquatic Habitats, Apopka, FL) one hour prior to light onset. Typically, adults from two to three colony tanks were mated on the same day. Two hours after light onset the adults were returned to the colony tank. All embryos were gathered from each breeder tank, pooled, and placed in a 28C water bath for 2 h, followed by two washes with 0.06% bleach (v/v) in 10% Hanks' Balanced Salt Solution (13.7 mM NaCl 0.54 mM KCl, 25 uM Na2HPO4, 130 uM CaCl2 100 um MgSO4 and 420 um NaHCO3,), hereafter referred to as Hanks' solution, for 5 min in order to remove any residual bacteria or fungi. Immediately following washing, the embryos were examined, and healthy embryos were separated from dead or unfertilized eggs and moved into fresh Hanks'. Chemical exposures: Zebrafish embryos were exposed in 96-well plates. Between 6- and 8-hours post fertilization (hpf), healthy embryos (with chorions) were transferred, one embryo per well, into 96 well (0.5 mL) microtiter plates (Cell Culture-Treated, Flat-Bottom Microplate 96 well [Corning Costar, Kennebunk, ME; Cat 09-761-145]) filled with 200 uL of Hanks' solution. A random number generator was used to assign the order in which the rows of embryos were plated in 96 well plates each week. After plating, the embryos were dosed with 0.8 uL of the chemical dosing solution then immediately sealed with AlumaSeal II (Excel Scientific Inc, Victorville, CA) to prevent volatilization of the chemicals, and then placed in a leakproof secondary container. These containers were placed in an incubator maintained on a 14:10 h light: dark cycle at 26C for rearing. On 5 dpf, live larvae were gently moved out of the plate with test chemicals and into a new 96 well mesh plate (Millipore Corp., Bedford, MA) with just the Hanks' solution. Once within the mesh well plate, the animals were rinsed with 400 uL of fresh Hanks' three times, and then the plates were covered with a non-adhesive material (Microseal A, BioRad, Hercules, CA), plate lid added, and then plate sides wrapped in Parafilm (PM992, Bermis Company, Neenah, WI), and returned to the incubator. […]
SMILES,AC50,outcome
FC(F)C(F)(F)COCC1CO1 (stereo not given),32.2 µM (active),
C[Si](C)(C)C(F)(F)C(F)(F)C(F)(F)F,,inactive
O=S(=O)(O)CCC(F)(F)C(F)(F)C(F)(F)C(F)(F)C(F)(F)C(F)(F)F,,inactive
OCCC(F)(F)C(F)(F)C(F)(F)C(F)(F)F,,inactive
NCC(F)(F)C(F)(F)C(F)(F)C(F)(F)F,,inactive
OC(O)(C(F)C(O)(O)C(F)(F)F)C(F)(F)F,32.1 µM (active),
FC(F)=C(F)C(F)(F)C(F)(F)C(F)(F)C(F)(F)C(F)(F)C(F)(F)F,,inactive
FC(F)(F)COC(OCC(F)(F)F)OCC(F)(F)F,,inactive
O=C(Cl)C(F)(F)C(F)(F)C(F)(F)C(=O)Cl,,inactive
FC(F)(F)C(F)(F)C(F)(F)C(F)(F)C(F)(F)C(F)(F)I,,inactive
